# Inconclusive results are not listed. The source made the active and inactive calls. Calls follow the shape of the dose curve; as a rule, active = well fitted cell-killing curve with a large enough effect; inconclusive = small, poorly fitted or top-dose-only effect, or effect the other way; inactive = no such curve, though single readings can be large or run the other way.
# Assay: Quantitative High-Throughput drug screen in 47 multiple myeloma cell lines against the NCATS MIPE library collection: PCM6_Riken cell viability assay (AID 1919870); also: nearly all actives have a fitted effect of over 30% in size
# Settings: CellTiter-Glo ATP, 48 h; series mostly up to 45.8 µM
# From the text: PI: Beverly A. Mock Ph.D.
# Laboratory of Cancer Biology and Genetics,
# Center for Cancer Research, National Cancer Institute,
# National Institute of Health, Bethesda, Maryland
# Drug resistance and disease progression are common in multiple myeloma (MM) patients, underscoring the need for new therapeutic combinations. […] We hypothesized that effective combinations would reduce MYC expression and enhance p16 activity. […] These preclinical data identify potentially useful drug combinations for evaluation in drug-resistant MM and reveal potential mechanisms of combined drug sensitivity.
# Described herein is the primary MIPE qHTS used to cherrypick compounds. Validated compounds were then further tested for potential synergistic activiy.
# [1] Peat TJ, Gaikwad SM, Dubois W, Gyabaah-Kessie N, Zhang S, Gorjifard S, Phyo Z, Andres M, Hughitt VK, Simpson RM, Miller MA, Girvin AT, Taylor A, Williams D, D'Antonio N, Zhang Y, Rajagopalan A, Flietner E, Wilson K, Zhang X, Shinn P, Klumpp-Thomas C, McKnight C, Itkin Z, Chen L, Kazandijian D, Zhang J, Michalowski AM, Simmons JK, Keats J, Thomas CJ, Mock BA. Drug combinations identified by high-throughput screening promote cell cycle transition and upregulate Smad pathways in myeloma. Cancer Lett. 2023 Aug 1;568:216284. doi: 10.1016/j.canlet.2023.216284. Epub 2023 Jun 24. PMID: 37356470; PMCID: PMC10408729.
# SEQUENCE No. (e.g., 1, 2, 3, etc.); […] (e.g., Cells, Incubation, Reagent, etc.); VALUE and DESCRIPTION.
# 1; Cells; 5 uL; white, solid bottom 1536-well Greiner assay plate.
# 2; Compounds; 23 nL; Kalypsis pin tool (Wako USA) equipped with a 1536-well pin head to transfer to the assay plates.
# 3; Incubation; 48 hours; 37C incubation.
# 4; Reagent;5uL; CellTiter Glo (Promega).
# 5; Detector; 425V; Luminescence; Viewlux PerkinElmer.
# NOTES (numbers refer to Sequence numbers above)
# 1. The cell-based screening methods employed in this study were like those previously published. Briefly, the corresponding myeloma cell lines were screened in 1,536-well plates with 500 cells, 5-uL per well for inhibition of cell viability (assessed by measuring ATP levels with CellTiterGlo).
# 2. NCATS MIPE 4.0 library of approved and investigational drugs were added using the Kalypsis pin tool. Wells treated with DMSO only for 100% viability and media only for 0% viability were used as controls.
# 3. The assay plates were covered and incubated for 48 hours in a 37C, 5% CO2 incubator with controlled humidity.
# 4. After 48 hours, CellTilter-GloTM luminescent substrate mix (Promega) reagent was added to the assay plate and plates we incubated for 5 min at room temperature.
# 5. Signal was measured as median relative luminescence units on a ViewLux (PerkinElmer) multiplate reader.
# [1] Heske CM, Davis MI, Baumgart JT, Wilson K, Gormally MV, Chen L, Zhang X, Ceribelli M, Duveau DY, Guha R, Ferrer M, Arnaldez FI, Ji J, Tran HL, Zhang Y, Mendoza A, Helman LJ, Thomas CJ. Matrix Screen Identifies Synergistic Combination of PARP Inhibitors and Nicotinamide Phosphoribosyltransferase (NAMPT) Inhibitors in Ewing Sarcoma. Clin Cancer Res. 2017 Dec 1;23(23):7301-7311. doi: 10.1158/1078-0432.CCR-17-1121. Epub 2017 Sep 12. PMID: 28899971; PMCID: PMC6636827.
# Potency is read from the fitted curve at half-maximal effect.
row,Structure (SMILES),Potency
1,NC12CC3CC(CC(C3)C1)C2,3.32 µM (active)
2,O=C1c2c(O)ccc(O)c2C(=O)c2c(NCCNCCO)ccc(NCCNCCO)c21,0.935 µM (active)
3,CN1CCC(=C2c3ccccc3C=Cc3ccccc32)CC1,18.7 µM (active)
4,Cc1ccccc1N1C(=O)c2cc(S(N)(=O)=O)c(Cl)cc2NC1C (stereo not given),5.9 µM (active)
5,Clc1ccc2nsnc2c1NC1=NCCN1,inactive
6,Clc1ccc(C(c2ccccc2Cl)C(Cl)Cl)cc1 (stereo not given),18.7 µM (active)
7,NC(CO)C(=O)NNCc1ccc(O)c(O)c1O (stereo not given),inactive
8,CC(C(=O)O)c1cccc(C(=O)c2ccccc2)c1 (stereo not given),16.6 µM (active)
9,CN1C2CCC1CC(OC(=O)C(CO)c1ccccc1)C2 (stereo not given),inactive
10,COc1cc2nc(N(C)CCCNC(=O)C3CCCO3)nc(N)c2cc1OC (stereo not given),inactive
11,Cn1c(=O)c2[nH]cnc2n(C)c1=O,inactive
12,CC#C[C@]1(O)CC[C@H]2[C@@H]3CCC4=CC(=O)CCC4=C3[C@@H](c3ccc(N(C)C)cc3)C[C@@]21C,0.743 µM (active)
13,CC(C)NCC(O)COc1ccc(CCOCC2CC2)cc1 (stereo not given),inactive
14,Cc1cc(C(C)(C)C)c(O)c(C)c1CC1=NCCN1,inactive
15,O=C(Nc1ccc([N+](=O)[O-])cc1Cl)c1cc(Cl)ccc1O,1.32 µM (active)
16,CCc1cccc2c3c([nH]c12)C(CC)(CC(=O)O)OCC3 (stereo not given),inactive
17,O=c1[nH]cc(F)c(=O)[nH]1,10.5 µM (active)
18,CN(C)C(=O)C(CCN1CCC(O)(c2ccc(Cl)cc2)CC1)(c1ccccc1)c1ccccc1,20.9 µM (active)
19,CN1CCN(CCCN2c3ccccc3Sc3ccc(Cl)cc32)CC1,8.33 µM (active)
20,CCOC(=O)c1ncn2c1CN(C)C(=O)c1cc(F)ccc1-2,inactive

row,Structure (SMILES),Potency
1,CN(CCOc1ccc(NS(C)(=O)=O)cc1)CCc1ccc(NS(C)(=O)=O)cc1,inactive
2,C[C@](N)(Cc1ccc(O)c(O)c1)C(=O)O,inactive
3,Cn1ccc2cc3c(cc21)CCN3C(=O)Nc1cccnc1,23.5 µM (active)
4,CNCCCC12CCC(c3ccccc31)c1ccccc12,23.5 µM (active)
5,Nc1nc2c(ncn2COC(CO)CO)c(=O)[nH]1,23.5 µM (active)
6,CCN1CCCC1CNC(=O)c1cc(S(=O)(=O)CC)c(N)cc1OC (stereo not given),inactive
7,O=C(c1ccc(OCCN2CCCCC2)cc1)c1c(-c2ccc(O)cc2)sc2cc(O)ccc12,18.7 µM (active)
8,O=C1Cc2cc(CCN3CCN(c4nsc5ccccc45)CC3)c(Cl)cc2N1,18.7 µM (active)
9,Cn1cnc2c1c(=O)[nH]c(=O)n2C,16.6 µM (active)
10,CC(C)C(=O)Nc1ccc([N+](=O)[O-])c(C(F)(F)F)c1,3.32 µM (active)
11,COc1cc2nc(N3CCN(C(=O)c4ccco4)CC3)nc(N)c2cc1OC,7.43 µM (active)
12,Cc1cnc(C(=O)NCCc2ccc(S(=O)(=O)NC(=O)NC3CCCCC3)cc2)cn1,16.6 µM (active)
13,NCCS(=O)(=O)O,inactive
14,CN(Cc1cnc2nc(N)nc(N)c2n1)c1ccc(C(=O)N[C@@H](CCC(=O)O)C(=O)O)cc1,0.105 µM (active)
15,CCCNCC(O)COc1ccccc1C(=O)CCc1ccccc1 (stereo not given),inactive
16,NCCCCCC(=O)O,inactive
17,CCCCc1oc2ccccc2c1C(=O)c1cc(I)c(OCCN(CC)CC)c(I)c1,20.9 µM (active)
18,O=c1c(O)c(-c2ccc(O)c(O)c2)oc2cc(O)cc(O)c12,18.7 µM (active)
19,CC(=O)OCC(CCn1cnc2cnc(N)nc21)COC(C)=O,inactive
20,CN1C(C(=O)Nc2ccccn2)=C(O)c2ccccc2S1(=O)=O,inactive

# From PubChem BioAssay (NCATS)
